Experimental data published in PubChem BioAssay (Tox21).
Results filed as inconclusive are left out. The source made the active and inactive calls. Unless noted, the call rests on the fitted dose curve; in most records, active means well fitted curve in the direction sought with a large enough effect in the repeat runs; inconclusive means weak or mixed curves; inactive means no such curve, though single readings can be large; an effect the other way counts as inactive or inconclusive.

How the values were obtained:
[1] = qHTS assay to identify small molecule antagonists of the estrogen receptor alpha (ER-alpha) signaling pathway using the BG1 cell line in the presence of 0.1 nM 17-beta-estradiol - cell viability counter screen (AID 1259241); further: nearly all actives have a fitted effect of over 40% in size
Method in brief: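 VM7Luc4E2 cells (endogenous full-length ER-alpha, 4xERE-luciferase), cultured 5 days in charcoal-stripped serum, exposed to compounds with 0.1 nM 17beta-estradiol (final) for 22 hr at 37C. Viability read in same wells as live-cell protease fluorescence after 30 min.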

[2] = qHTS assay to identify small molecule antagonists of the androgen receptor (AR) signaling pathway using the MDA cell line in the presence of 0.5 nM R1881 - cell viability counter screen (AID 1259242); further: nearly all actives have a fitted effect of over 45% in size
Method in brief: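 Cytotoxicity toward MDA-kb2 cells is measured by CellTiter-Fluor live-cell protease fluorescence after 16 hr compound exposure at 37C in the presence of 0.5 nM R1881 stimulator.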

[3] = target: Estrogen receptor (Homo sapiens) (UniProt P03372); assay: qHTS assay to identify small molecule antagonists of the estrogen receptor alpha (ER-alpha) signaling pathway using the BG1 cell line in the presence of 0.1 nM 17-beta-estradiol (AID 1259244); further: nearly all actives have a fitted effect of over 50% in size
Sequence of Estrogen receptor (Homo sapiens) (P03372 whole entry, looked up): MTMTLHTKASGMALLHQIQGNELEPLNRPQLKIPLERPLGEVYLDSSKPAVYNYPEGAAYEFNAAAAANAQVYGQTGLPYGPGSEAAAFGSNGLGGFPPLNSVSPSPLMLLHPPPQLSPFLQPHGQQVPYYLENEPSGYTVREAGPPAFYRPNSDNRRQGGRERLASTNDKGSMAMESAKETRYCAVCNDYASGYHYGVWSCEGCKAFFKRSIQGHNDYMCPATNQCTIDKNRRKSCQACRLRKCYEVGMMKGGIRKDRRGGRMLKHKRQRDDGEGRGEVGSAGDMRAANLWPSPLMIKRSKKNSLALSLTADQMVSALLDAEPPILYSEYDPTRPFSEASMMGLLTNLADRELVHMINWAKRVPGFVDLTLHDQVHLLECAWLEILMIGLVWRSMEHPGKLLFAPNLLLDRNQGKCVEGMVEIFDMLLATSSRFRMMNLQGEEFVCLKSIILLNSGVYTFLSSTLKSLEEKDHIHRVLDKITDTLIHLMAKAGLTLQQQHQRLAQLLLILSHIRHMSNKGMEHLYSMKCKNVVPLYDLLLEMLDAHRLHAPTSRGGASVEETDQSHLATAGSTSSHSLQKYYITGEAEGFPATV
Method in brief: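 After 5 days in hormone-depleted medium (charcoal-stripped serum, no phenol red), VM7Luc4E2 cells were seeded, incubated 24 h, then co-treated with compound and 0.1 nM (final) estradiol for 22 h before luminescence detection.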

[4] = qHTS assay to identify small molecule HDAC inhibitors (AID 1259364); further: top concentration of the series differs between compounds; nearly all actives have a fitted effect of over 45% in size
Method in brief: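 Homogeneous cell-based luminescent assay of endogenous class I/II HDAC activity; HCT-116 cells, 2 h compound exposure, 30 min HDAC-Glo development at RT.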

[5] = qHTS assay to identify small molecule agonists of the sonic hedgehog signaling (Shh) pathway - cell viability counter screen (AID 1259366); further: nearly all actives have a fitted effect of over 50% in size
Method in brief: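 NIH/3T3-derived Gli1-Luc reporter cells, 2,000 per well, received compound after 4 h and were treated about 23 h at 37C. Viability measured in the same wells by CellTiter-Fluor fluorescence after 1 h.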

[6] = qHTS assay to identify small molecule antagonists of the sonic hedgehog signaling (Shh) pathway - cell viability counter screen (AID 1259367); further: nearly all actives have a fitted effect of over 55% in size
Method in brief: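 After a 4 hr settling period, 3T3 Gli1-Luc cells were treated with DMSO-dissolved chemicals and conditioned medium, kept 24 hr at 37C in 5% CO2, and assayed for viability by CellTiter-Fluor fluorescence following 1 hr reagent incubation.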

[7] = qHTS assay to identify small molecule agonists of the sonic hedgehog signaling (Shh) pathway (AID 1259368; calls by dose curve;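 further: NIH/3T3-derived 3T3Gli1-Luc cells carrying a stable Gli1-driven firefly luciferase reporter; series mostly up to about 92 µM; nearly all actives have a fitted effect of over 15% in size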)
Method in brief: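 Steps: seed 3T3 Gli1-Luc cells, incubate 4 hr at 37 C, pin-transfer compounds in DMSO alongside a positive control, incubate 24 hr, add luciferase detection reagent, wait 30 min at room temperature, read luminescence.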

[8] = qHTS assay to identify small molecule HDAC inhibitors - cell viability counter screen (AID 1259365); further: series mostly up to about 92 µM; nearly all actives have a fitted effect of over 50% in size
Method in brief: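 Wild-type HCT-116 cells, 1,500/well, cultured overnight, then compound-treated 2 h at 37 C. Viability measured as ATP luminescence with CellTiter-Glo after 30 min at room temperature.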

[9] = qHTS assay to identify small molecule phospholipidosis (PLD) inducers (AID 1259344; active means well fitted curve in the direction sought with a large enough effect; an effect the other way counts as inactive or inconclusive)
Method in brief: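 HepG2 cells grown on collagen I take up LipidTOX Red while exposed to compound for 24 h; after fixation they are imaged at 20x and pit metrics are extracted.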
On the % scale 0 is the no-effect control and ±100 the full control effect.

CCOC(=O)c1ccccc1
inactive: outcome [1] | outcome [2] | outcome [3] | Potency [4] | Potency [5] | Potency [6] | outcome [7]

CN1CCC(=C2c3ccccc3CCc3cccnc32)CC1
inactive: outcome [1] | outcome [2] | outcome [3] | Potency [4] | outcome [7]

c1ccc(Cc2ccccc2)cc1
inactive: outcome [1] | outcome [2] | outcome [3] | Potency [4] | Potency [5] | Potency [6] | outcome [7]

CC(=O)c1cnccn1
inactive: outcome [1] | outcome [2] | outcome [3] | Potency [4] | outcome [8] | Potency [5] | Potency [6] | outcome [7]

Cc1ccc(C(=O)c2ccccc2)cc1
inactive: outcome [1] | outcome [2] | outcome [3] | outcome [8] | Potency [5] | Potency [6] | outcome [7]

OCCCCCO
inactive: outcome [1] | outcome [2] | outcome [3] | Potency [4] | outcome [8] | Potency [5] | Potency [6] | outcome [7]

FB(F)F
inactive: outcome [1] | outcome [2] | outcome [3] | Potency [4] | Potency [5] | Potency [6] | outcome [7]

C=COC(=O)C(C)(CC)CCC(C)C (stereo not drawn)
inactive: outcome [1] | outcome [2] | outcome [3] | Potency [4] | outcome [8] | Potency [5] | Potency [6] | outcome [7]

CC(C)C[C@@H](N)C(=O)O
inactive: activity change, negative = cytotoxicity [1] -0.157% [at 19 µM] | viability change, negative = cytotoxic [2] -2.1% [at 19 µM] | outcome [9] | activity change, negative = inhibition [4] 7.66% [at 19 µM] | activity change, negative = cytotoxicity [8] -1.99% [at 19 µM] | viability change, negative = cytotoxic [5] -2.88% [at 19 µM] | viability change, negative = cytotoxic [6] 1.81% [at 19 µM] | activity change [7] -0.808% [at 18.9 µM]

CC(C)CCCO
inactive: outcome [1] | outcome [2] | outcome [3] | Potency [4] | Potency [5] | Potency [6] | outcome [7]

COc1cccc(OC)c1C(=O)N[C@@H]1C(=O)N2[C@@H]1SC(C)(C)[C@@H]2C(=O)O
inactive: outcome [1] | outcome [2] | outcome [9] | Potency [4] | outcome [8] | Potency [5] | Potency [6] | outcome [7]

CCCC[N+](C)(CCCC)CCCC
inactive: outcome [1] | outcome [2] | outcome [3] | Potency [4] | Potency [5] | Potency [6] | outcome [7]

CCN1C=CN(C)C1C (stereo not drawn)
inactive: outcome [1] | outcome [2] | outcome [3] | Potency [4] | Potency [5] | Potency [6] | outcome [7]

Cc1cc(C)c(N=Nc2c(O)c(S(=O)(=O)O)cc3cc(S(=O)(=O)O)ccc23)cc1C
inactive: activity change, negative = cytotoxicity [1] -12.4% [at 8.39 µM] | viability change, negative = cytotoxic [2] -3.59% [at 8.39 µM] | activity change, negative = inhibition [3] -1.05% [at 8.39 µM] | activity change, negative = inhibition [4] -2.59% [at 8.39 µM] | viability change, negative = cytotoxic [5] -2.37% [at 8.39 µM] | viability change, negative = cytotoxic [6] -9.99% [at 8.39 µM] | activity change [7] -1.73% [at 8.39 µM]

NC(CCC(=O)O)C(=O)O (stereo not drawn)
inactive: outcome [1] | outcome [2] | outcome [3] | Potency [4] | outcome [8] | Potency [5] | Potency [6] | outcome [7]

CC1=CCC(O)(C(C)C)CC1 (stereo not drawn)
inactive: outcome [1] | outcome [2] | outcome [3] | Potency [4] | outcome [8] | Potency [5] | Potency [6] | outcome [7]

Cc1ncc([C@@H](CCCCCCc2ccc3c(n2)NCCC3)CC(=O)O)cn1
inactive: outcome [1] | outcome [2] | outcome [3] | Potency [4] | outcome [7]

C=CC(C)(CCC=C(C)C)OC(=O)CC (stereo not drawn)
inactive: outcome [1] | outcome [2] | outcome [3] | Potency [4] | Potency [5] | Potency [6] | outcome [7]

CCCCN1C=CN(C)C1
inactive: activity change, negative = cytotoxicity [1] 0.391% [at 19 µM] | viability change, negative = cytotoxic [2] 0.923% [at 19 µM] | activity change, negative = inhibition [3] 8.85% [at 19 µM] | activity change, negative = inhibition [4] -8.42% [at 19 µM] | activity change, negative = cytotoxicity [8] 5.24% [at 19 µM] | viability change, negative = cytotoxic [5] 3.43% [at 19 µM] | viability change, negative = cytotoxic [6] 0.731% [at 19 µM] | activity change [7] 1.75% [at 18.9 µM]

C=COCC1CCC(COC=C)CC1 (stereo not drawn)
inactive: outcome [1] | outcome [2] | outcome [3] | Potency [4] | outcome [8] | Potency [5] | Potency [6] | outcome [7]

COCCOCC(OC)OC
inactive: outcome [1] | outcome [2] | outcome [3] | Potency [4] | outcome [8] | Potency [5] | Potency [6] | outcome [7]

CCCCN(CCC(=O)OCC)C(C)=O
inactive: outcome [1] | outcome [2] | outcome [3] | Potency [4] | Potency [5] | Potency [6] | outcome [7]

CC(=O)c1ccccc1[N+](=O)[O-]
inactive: outcome [1] | outcome [2] | outcome [3] | outcome [8] | Potency [5] | Potency [6] | outcome [7]

CCCCCC(=O)OCCc1ccccc1
inactive: outcome [1] | outcome [2] | outcome [3] | Potency [4] | outcome [8] | Potency [5] | Potency [6] | outcome [7]

O=C(O)CCCC[P+](c1ccccc1)(c1ccccc1)c1ccccc1
inactive: outcome [1] | outcome [2] | outcome [3] | Potency [4] | outcome [8] | Potency [5] | Potency [6] | outcome [7]

O=C(O)c1cc(C(=O)O)cc(C(=O)O)c1
inactive: outcome [1] | outcome [2] | outcome [3] | Potency [4] | outcome [8] | Potency [5] | outcome [7]

CC(=O)c1ccc2ccccc2c1
inactive: outcome [1] | outcome [2] | outcome [3] | Potency [4] | outcome [8] | Potency [5] | Potency [6] | outcome [7]
